Unmarked numbers belong to inactive results. Inconclusive results are not listed. Activity calls are given as the source filed them. Unless noted, calls follow the shape of the full dose curve.

Here are results for 8 compounds from PubChem BioAssay (Tox21).

Experiment [1] in a line: Nuclear factor erythroid 2-related factor 2/antioxidant responsive element (Nrf2/ARE) small molecule agonists: qHTS cell viability counter screen in human keratinocytes (AID 1919968; active = well fitted curve in the direction sought with a large enough effect in the repeat runs; an effect the other way counts as inactive or inconclusive; also: nearly all actives have a fitted effect of over 55% in size; also: potency is read from the fitted curve at half-maximal effect). The method in brief: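 Fluorescence read-out from CellTiter-Fluor after 1 h at 37 C. Wells held HaCaT-derived ARE-luciferase reporter cells (1,500/well) treated 23 h with DMSO-dissolved compounds. Run in the same wells as the luciferase agonist read.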

The nature of experiment [2]: Nuclear factor erythroid 2-related factor 2/antioxidant responsive element (Nrf2/ARE) small molecule agonists: luciferase reporter gene qHTS assay in human keratinocytes (AID 1919969). Also: nearly all actives have a fitted effect of over 35% in size. Also: potency is read from the fitted curve at half-maximal effect. In general terms: A reporter such as luciferase makes a cellular process visible.
Experiment [3] concerns the target KiSS-1 receptor (Homo sapiens) (UniProt Q969F8). Kind of experiment: Human kisspeptin (KISS1R) small molecule agonists, calcium flux assay in KISS1R-HEK293 cells (AID 1920064; active = well fitted curve in the direction sought with a large enough effect in the repeat runs; an effect the other way counts as inactive or inconclusive). The gist of the method:
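Calcium flux read-out: kinetic fluorescence at Ex/Em=480/540, 1 s intervals over 3 min, after pin-tool compound addition to dye-loaded KISS1R-HEK293 cells. Fifteen concentrations, triplicates.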
A general note: Calcium assays in cells follow changes in intracellular calcium, usually with a dye or a luminescent sensor.

Experiment [4] is described as follows: G protein-coupled receptor (GPCR) small molecule agonists, calcium flux assay: HEK293 wild type cell line counter screen (AID 1920065). The method in brief: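 Agonist mode; 18 h seeding at 37 C, 1 h dye load at 37 C; compounds pinned from DMSO, ATP as positive control; kinetic fluorescence 480/540 nm, 3 min, 1 s reads; 15 concentrations, triplicate.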
A short description of experiment [5]: p53 small molecule agonists, cell-based qHTS assay with human liver microsomes (AID 1963577).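 Also: p53 response element beta-lactamase reporter cells with liver microsomes plus NADPH.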 The gist of the method:
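16 h, 37 C exposure of p53RE-bla cells to compounds with human liver microsomes and NADPH (0.5 mg/mL final each); detection via LiveBLAzer mixture, 2 h dark at room temperature.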
A general note: qHTS replaces the single test concentration by a dilution series.

The nature of experiment [6]: p53 small molecule agonists, cell-based qHTS assay with rat liver microsomes (AID 1963578). The method in brief:
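With rat liver microsomes and NADPH present (0.5 mg/mL final each), p53RE-bla cells are treated with compound for 16 h at 37 C. LiveBLAzer detection mixture is then applied for 2 h at room temperature in the dark.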

Experiment [7] in a line: p53 small molecule agonists, cell-based qHTS assay with human liver microsomes: qHTS cell viability counter screen (AID 1963579). Also: nearly all actives have a fitted effect of over 45% in size. Also: potency is read from the fitted curve at half-maximal effect. The method in brief:
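In this multiplexed counter screen, the reporter plates were subsequently treated with CellTiter-Glo so that cell viability, reflected by luminescence, could be recorded for p53RE-bla cells dosed 16 h with compounds under microsomal activation (HLM and NADPH).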

A short description of experiment [8]: p53 small molecule agonists, cell-based qHTS assay with rat liver microsomes: qHTS cell viability counter screen (AID 1963580). Also: nearly all actives have a fitted effect of over 45% in size. Also: potency is read from the fitted curve at half-maximal effect. The method in brief:
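After the beta-lactamase ratio was read, CellTiter-Glo was added to the same wells and luminescence measured at 30 min; cells had been treated 16 h at 37 C with compounds, rat liver microsomes and NADPH (0.5 mg/mL final each).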

Experiment [9] is described as follows: p53 small molecule agonists, cell-based qHTS assay (AID 1963582; active = well fitted activation curve with a large enough effect in the signal ratio in the repeat runs, not every such curve was filed as active; the % refers to the signal ratio). The gist of the method: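 Fluorescence intensity read-out of a beta-lactamase reporter under a p53 response element. Cells were exposed to DMSO-dissolved compounds for 16 h at 37 C, then developed with FRET substrate for 2 h at RT.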
For experiment [10], the target named is 5-hydroxytryptamine receptor 2A (Homo sapiens) (UniProt P28223). Put plainly: 5-hydroxytryptamine receptor 2A (HTR2A) small molecule antagonists, cell-based qHTS assay (AID 1963586). Also: nearly all actives have a fitted effect of over 45% in size. Also: potency is read from the fitted curve at half-maximal effect. The method in brief: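 CHO cells stably expressing human HTR2A were plated for 18 h at 37 C, then loaded with calcium dye for 1 h. Compounds were preincubated 5 min at room temperature before DOI (4 nM solution) was added. Kinetic fluorescence was read for 3 min.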
Chain of 5-hydroxytryptamine receptor 2A (Homo sapiens) (P28223 whole entry, looked up): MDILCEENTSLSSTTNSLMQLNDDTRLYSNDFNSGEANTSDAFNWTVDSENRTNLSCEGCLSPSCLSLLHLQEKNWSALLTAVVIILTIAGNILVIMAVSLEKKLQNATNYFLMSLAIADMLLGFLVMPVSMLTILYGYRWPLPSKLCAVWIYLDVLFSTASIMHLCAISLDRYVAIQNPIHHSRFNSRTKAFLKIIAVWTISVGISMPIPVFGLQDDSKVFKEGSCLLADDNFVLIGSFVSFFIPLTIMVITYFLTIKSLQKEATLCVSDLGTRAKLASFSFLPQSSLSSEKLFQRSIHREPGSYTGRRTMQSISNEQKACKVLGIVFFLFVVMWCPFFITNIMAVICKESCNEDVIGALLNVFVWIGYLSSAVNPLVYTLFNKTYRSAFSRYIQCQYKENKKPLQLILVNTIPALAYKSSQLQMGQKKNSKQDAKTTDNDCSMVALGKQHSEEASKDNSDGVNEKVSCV

Experiment [11] has the same target. Kind of experiment: 5-hydroxytryptamine receptor 2A (HTR2A) small molecule agonists, cell-based qHTS assay (AID 1963587). Also: nearly all actives have a fitted effect of over 30% in size. The method in brief:
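CHO cells stably expressing human HTR2A, plated 18 h, loaded with calcium dye 1 h at 37 C. Agonist mode: compounds added and intracellular calcium fluorescence recorded kinetically for 2 min at 1 sec intervals.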

Experiment [12] concerns the target Muscarinic acetylcholine receptor M1 (Homo sapiens) (UniProt P11229). Kind of experiment: Cholinergic receptor muscarinic 1 (CHRM1) small molecule agonists, cell-based qHTS assay (AID 1963589). Also: nearly all actives have a fitted effect of over 35% in size. The method in brief:
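Calcium flux read-out: kinetic fluorescence at 1 sec intervals after pin-tool compound addition to dye-loaded CHRM1-CHO cells (human M1). Agonist mode; 15 concentrations tested in triplicate independent runs.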

A short description of experiment [13]: cAMP Responsive Elements (CRE) small molecule agonists, cell-based qHTS assay (AID 1963590). The method in brief:
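Beta-lactamase reporter readout: LiveBLAzer B/G FRET substrate, 2 h at room temperature, added after 3 h compound treatment of CRE-bla HEK 293T cells at 37 C/5% CO2.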

Experiment [14] is described as follows: cAMP Responsive Elements (CRE) small molecule antagonists, cell-based qHTS assay (AID 1963591; active = well fitted inhibition curve with a large enough effect in the signal ratio in the repeat runs, not every such curve was filed as active; the % refers to the signal ratio). The method in brief: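 HEK293T CRE-bla; 18 h preincubation; compound pin-transfer; NKH477 0.25 uM final, 3 h, 37 C; LiveBLAzer FRET substrate 2 h RT.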
The target of experiment [15] is Beta-2 adrenergic receptor (Homo sapiens) (UniProt P07550). Put plainly: Adrenergic beta2 receptor (ADRB2) small molecule antagonists, cell-based qHTS assay (AID 1963592). Also: series mostly up to about 92 µM; nearly all actives have a fitted effect of over 50% in size. The gist of the method: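 Assay format: CHO-ADRB2 cells, 18-20hr seeding at 37C/5% CO2, then compound plus 1nM isoproterenol agonist mix for 0.5hr RT. Homogeneous time-resolved fluorescence cAMP detection after 1hr, expressed as 665/615 nm ratio.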
Chain of Beta-2 adrenergic receptor (Homo sapiens) (P07550 whole entry, looked up): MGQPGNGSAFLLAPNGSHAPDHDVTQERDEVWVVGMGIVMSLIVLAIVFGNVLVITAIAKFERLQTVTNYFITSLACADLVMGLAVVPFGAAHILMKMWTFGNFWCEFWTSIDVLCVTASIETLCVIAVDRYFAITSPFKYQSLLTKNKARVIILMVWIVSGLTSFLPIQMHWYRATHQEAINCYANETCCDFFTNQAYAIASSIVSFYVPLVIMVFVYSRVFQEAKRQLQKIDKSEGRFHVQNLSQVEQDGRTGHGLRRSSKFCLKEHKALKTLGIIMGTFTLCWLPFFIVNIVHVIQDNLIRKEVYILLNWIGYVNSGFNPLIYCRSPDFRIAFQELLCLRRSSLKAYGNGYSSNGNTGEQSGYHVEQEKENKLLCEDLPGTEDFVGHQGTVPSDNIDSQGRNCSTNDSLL

Experiment [16] has as its target D(2) dopamine receptor (Homo sapiens) (UniProt P14416). Kind of experiment: Dopamine D2 receptor (DRD2) small molecule antagonists, cell-based qHTS assay (AID 1963595; active = well fitted inhibition curve with a large enough effect in the signal ratio in the repeat runs, with a control signal flat; the % refers to the signal ratio). The gist of the method: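 In this cell-based antagonist screen, compounds act for 10 min at room temperature before a 30 min challenge with 12 nM quinpirole and 200 nM NKH477. cAMP is quantified by HTRF competition in DRD2-HEK293 cells containing 0.1 mM Ro20-1724.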

Experiment [17] can be described thus: p53 small molecule agonists, cell-based qHTS assay: qHTS cell viability counter screen (AID 1963581). Also: nearly all actives have a fitted effect of over 45% in size. Also: potency is read from the fitted curve at half-maximal effect. The method in brief: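 Cytotoxicity read-out: ATP-based luminescence (CellTiter-Glo, 30 min RT) measured in the same wells as the p53 reporter assay, HCT-116 p53RE-bla cells, 16 h compound exposure at 37 C.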
For experiment [18], the target named is D(2) dopamine receptor (Homo sapiens) (UniProt P14416). Kind of experiment: Dopamine D2 receptor (DRD2) small molecule agonists, cell-based qHTS assay (AID 1963594). Also: nearly all actives have a fitted effect of over 35% in size. The gist of the method:
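HEK293 cells stably expressing human DRD2, pre-treated with PDE inhibitor Ro20-1724 (0.1 mM final) and compound 10 min at room temperature, then stimulated with NKH477 (200nM […]) for 30 min. cAMP read by HTRF (665/620 nm).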

Experiment [19] deals with Muscarinic acetylcholine receptor M1 (Homo sapiens) (UniProt P11229). Put plainly: Cholinergic receptor muscarinic 1 (CHRM1) small molecule antagonists, cell-based qHTS assay (AID 1963588). Also: nearly all actives have a fitted effect of over 40% in size. The gist of the method:
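Compounds were tested at 15 concentrations in three independent runs. Dye-loaded CHRM1-CHO cells were exposed 5 min at room temperature before stimulation by acetylcholine added at 50nM. Intracellular calcium was read kinetically on FDSS for 3 min.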

Chain of D(2) dopamine receptor (Homo sapiens) (P14416 whole entry, looked up): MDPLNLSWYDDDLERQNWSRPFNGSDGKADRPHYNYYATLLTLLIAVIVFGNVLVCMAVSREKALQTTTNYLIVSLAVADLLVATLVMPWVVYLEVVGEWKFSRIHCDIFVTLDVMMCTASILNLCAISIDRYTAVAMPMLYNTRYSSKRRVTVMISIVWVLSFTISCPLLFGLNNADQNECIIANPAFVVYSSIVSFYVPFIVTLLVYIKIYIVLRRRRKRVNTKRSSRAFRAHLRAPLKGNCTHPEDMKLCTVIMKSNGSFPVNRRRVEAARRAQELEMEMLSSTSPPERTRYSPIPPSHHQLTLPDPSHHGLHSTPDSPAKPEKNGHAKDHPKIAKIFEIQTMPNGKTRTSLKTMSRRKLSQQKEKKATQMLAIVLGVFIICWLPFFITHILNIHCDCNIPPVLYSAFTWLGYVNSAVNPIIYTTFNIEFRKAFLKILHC
Chain of Muscarinic acetylcholine receptor M1 (Homo sapiens) (P11229 whole entry, looked up): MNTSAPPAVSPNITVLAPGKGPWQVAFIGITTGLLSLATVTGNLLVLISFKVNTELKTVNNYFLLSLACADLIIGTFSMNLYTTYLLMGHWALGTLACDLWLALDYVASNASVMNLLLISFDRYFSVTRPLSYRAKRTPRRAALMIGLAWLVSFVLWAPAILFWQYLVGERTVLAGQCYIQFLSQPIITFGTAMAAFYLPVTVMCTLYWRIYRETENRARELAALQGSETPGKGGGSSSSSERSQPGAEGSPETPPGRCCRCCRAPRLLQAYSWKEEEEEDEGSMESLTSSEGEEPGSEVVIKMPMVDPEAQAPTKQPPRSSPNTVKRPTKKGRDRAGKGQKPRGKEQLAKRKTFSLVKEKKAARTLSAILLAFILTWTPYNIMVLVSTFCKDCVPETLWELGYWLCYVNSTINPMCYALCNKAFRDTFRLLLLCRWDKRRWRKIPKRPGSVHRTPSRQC
Chain of KiSS-1 receptor (Homo sapiens) (Q969F8 whole entry, looked up): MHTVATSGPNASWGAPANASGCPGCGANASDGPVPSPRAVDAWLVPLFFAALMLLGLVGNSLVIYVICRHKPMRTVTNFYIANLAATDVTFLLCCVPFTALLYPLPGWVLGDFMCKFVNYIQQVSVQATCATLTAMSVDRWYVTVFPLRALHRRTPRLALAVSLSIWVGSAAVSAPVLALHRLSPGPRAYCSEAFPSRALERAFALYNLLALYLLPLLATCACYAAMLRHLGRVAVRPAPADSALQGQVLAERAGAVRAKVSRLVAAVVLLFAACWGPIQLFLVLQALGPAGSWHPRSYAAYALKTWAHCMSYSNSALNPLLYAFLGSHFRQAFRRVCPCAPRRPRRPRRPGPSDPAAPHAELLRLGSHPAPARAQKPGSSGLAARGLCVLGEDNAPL

`CC(=O)OCC(C)C`: the Potency result in [1], in experiment [2], in [5], in experiment [6], in experiment [7] and in [8] was “inactive” each time. In addition, the Potency result in experiment [9], in experiment [10], in experiment [11], in experiment [12], in experiment [13] and in [14] was “inactive” each time. Also, the Potency result in [15] and in [16] was “inactive” throughout. The outcome in [3] and in experiment [4] was inactive.
Take `O=c1cc(-c2ccccc2)oc2ccc3ccccc3c12`: the Potency result in [1], in experiment [5], in [6], in experiment [7], in [9] and in [16] was “inactive” throughout. Further, the Potency in [2] was 0.486 µM (active). The result in [3] and in experiment [4] was inactive.
With `C/C=C/C(=O)Oc1c(CCCCCC(C)C)cc([N+](=O)[O-])cc1[N+](=O)[O-]`, the Potency in [1] is 17.2 µM (active); in experiment [7], 14.5 µM (active); in experiment [8], 40.8 µM (active); in experiment [17], 11.5 µM (active); in [10], 21.1 µM (active). For the same compound, the Potency result in [2], in experiment [5], in experiment [6], in experiment [12], in [15] and in [18] was “inactive” throughout. In [16], the Potency result is “inactive”. The outcome in experiment [3] and in [4] was inactive.
Regarding `CCCCOCCOC(=O)c1cccnc1`, the Potency entry in experiment [1], in experiment [2], in experiment [5], in experiment [6], in experiment [7] and in experiment [8] was “inactive” throughout. For the same compound, the Potency entry in experiment [17], in experiment [10], in experiment [11], in [19], in experiment [13] and in experiment [14] was “inactive” each time. The Potency entry in experiment [15], in experiment [18] and in [16] was “inactive” throughout. The result in experiment [3] and in experiment [4] was inactive.
With `O=C(O)c1cccc(N(Cc2cccnc2)c2ccc(OC(F)F)c(OC(F)F)c2)c1`, the Potency entry in experiment [1], in experiment [2], in experiment [5], in [6], in experiment [7] and in [8] was “inactive” each time. Further, the Potency result in [17], in [10], in experiment [11], in experiment [19], in experiment [12] and in experiment [15] was “inactive” each time. Moreover, the Potency result in experiment [16] is “inactive”. In addition, the outcome in [3] and in [4] was inactive.
With `O=C(O)Cc1sc(-c2ccccc2)nc1-c1ccc(Cl)cc1`, the Potency entry in experiment [1], in experiment [2], in experiment [5], in experiment [6], in [7] and in experiment [8] was “inactive” each time. In addition, the Potency result in experiment [10], in [11], in [12], in experiment [15] and in experiment [16] was “inactive” each time. For the same compound, the result in experiment [3] and in [4] was inactive.
`COc1ccc(CCC(=O)c2c(O)cc(O[C@@H]3O[C@H](CO)[C@@H](O)[C@H](O)[C@H]3O[C@@H]3O[C@@H](C)[C@H](O)[C@@H](O)[C@H]3O)cc2O)cc1O`: the Potency entry in experiment [1], in experiment [2], in experiment [5], in experiment [6], in experiment [7] and in experiment [8] was “inactive” in each case. The Potency entry in experiment [9], in experiment [10], in [11], in [12], in experiment [13] and in experiment [15] was “inactive” in each case. Further, the Potency result in experiment [18] is “inactive”. Moreover, the result in experiment [3] and in experiment [4] was inactive.
With `CCC(C)(CCC(C)C)C(=O)[O][Sn]([CH3])([CH3])[O]C(=O)C(C)(CC)CCC(C)C` (configuration not stated), the Potency entry in experiment [1], in [5], in [6], in [7], in experiment [17] and in [9] was “inactive” in each case. Moreover, the Potency entry in experiment [10], in experiment [11], in experiment [19], in experiment [12], in experiment [13] and in experiment [14] was “inactive” in each case. Moreover, the Potency result in [15], in experiment [18] and in experiment [16] was “inactive” in each case. Also, the Potency in [2] was 30.6 µM (active). Besides, the result in [3] and in [4] was inactive.
